Reference: PubChem BioAssay (NCI)
Where “and” joins values, the source holds several entries; their conditions need not be identical. Equal entries are not always repeated. The panel holds about 79,000 compounds, 15% with a hit somewhere; the sample as a whole holds those more often. Some structures have more than one record in an assay (separate samples or runs), and their calls can disagree. Calls of active or inactive are those of the source. Cut-off read from the data, not from the text of the source: active = growth inhibition above about 70%; inactive = the rest.

Experiments:
[1] = NCI Yeast Anticancer Drug Screen. Data for the rad50 strain (AID 155);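 note: 0% = growth of vehicle-only cultures of the same strain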; conditions: S. cerevisiae rad50 strain growth inhibition, stronger effect = higher value
How it was run: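 Genetically altered yeast (DNA repair pathway); compound treatment; growth inhibition vs vehicle ctrl.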

[2] = NCI Yeast Anticancer Drug Screen. Data for the mec2-1 strain (AID 157); conditions: S. cerevisiae mec2-1 strain, stronger effect = higher value
How it was run: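 Yeast mec2-1 mutant treated with compound. Readout: growth inhibition vs vehicle controls.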

[3] = NCI Yeast Anticancer Drug Screen. Data for the sgs1 mgt1 strain (AID 161);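 note: 0% = growth of cultures given vehicle only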; conditions: S. cerevisiae sgs1 mgt1 strain, stronger effect = higher value
How it was run: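 Mutant yeast exposed to compound; growth scored against vehicle-only wells.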

[4] = NCI Yeast Anticancer Drug Screen. Data for the cln2 rad14 strain (AID 165);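 note: 0% = growth equal to vehicle treated cultures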; conditions: S. cerevisiae cln2 rad14 strain, stronger effect = higher value
How it was run: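 cln2 rad14 yeast strain; compound exposure; growth inhibition read vs vehicle controls.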

[5] = NCI Yeast Anticancer Drug Screen. Data for the bub3 strain (AID 167); conditions: S. cerevisiae bub3 mutant strain, stronger effect = higher value
How it was run: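 Yeast carrying a defined mutation is treated with each compound, and growth is compared with that of vehicle-exposed cells to give inhibition.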

[6] = NCI Yeast Anticancer Drug Screen. Data for the mlh1 rad18 strain (AID 175); conditions: S. cerevisiae mlh1 rad18 strain growth inhibition, stronger effect = higher value
How it was run: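 Yeast w/ defined DNA-repair lesions; compound exposure; growth vs vehicle controls → % inhibition.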

[7] = at 5.0 µM (retest, dose inferred, filed as 0.5)
[8] = at 50.0 µM (retest, dose inferred, filed as 5.0)

Row | Compound | growth inhibition [1, 7] | growth inhibition [1, 8] | growth inhibition ([1]; at 50.0 µM) | growth inhibition [2, 7] | growth inhibition [2, 8] | growth inhibition ([2]; at 50.0 µM) | growth inhibition [3, 7] | growth inhibition [3, 8] | growth inhibition ([3]; at 50.0 µM) | growth inhibition [4, 7] | growth inhibition [4, 8] | growth inhibition ([4]; at 50.0 µM) | growth inhibition [5, 7] | growth inhibition [5, 8] | growth inhibition ([5]; at 50.0 µM) | growth inhibition [6, 7] | growth inhibition [6, 8] | growth inhibition ([6]; at 50.0 µM)
1 | O=c1oc2ccccc2c(O)c1C(c1ccc(-c2ccccc2)cc1)c1c(O)c2ccccc2oc1=O | 9% (inactive) | 52% (inactive) | 78.1% (active) | 7% (inactive) | 97% (active) | 89.8% (active) | -16% (inactive) | 97% (active) | 81.6% (active) | 19% (inactive) | 97% (active) | 85.2% (active) | 14% (inactive) | 97% (active) | 77.5% (active) | 16% (inactive) | 88% (active) | 89.3% (active)
2 | O=c1[nH]cc(Cn2cnc3ncccc3c2=O)c(=O)[nH]1 | -5% (inactive) | -4% (inactive) | 6.4% (inactive) | -5% (inactive) | -5% (inactive) | 7.55% (inactive) | -3% (inactive) | -1% (inactive) | -2.1% (inactive) | -3% (inactive) | -11% (inactive) | 40.5% (inactive) | -4% (inactive) | -2% (inactive) | -18.2% (inactive) | -8% (inactive) | -5% (inactive) | -16.5% (inactive)
3 | CC(C)C(=O)CP(=O)(O)O | -10% (inactive) | 6% (inactive) | -18.1% (inactive) | 8% (inactive) | -2% (inactive) | -22.6% (inactive) | -9% (inactive) | -4% (inactive) | -30.5% (inactive) | -31% (inactive) | -13% (inactive) | 70.2% (active) | 7% (inactive) | 4% (inactive) | -21.6% (inactive) | 7% (inactive) | 9% (inactive) | -7.2% (inactive)
4 | CC(=O)O.CC(=O)[O-].CC(=O)[O-].[Co+3].[NH-]CC[NH-].[NH-]CC[NH-] | -5% (inactive) | 94% (active) | 23.3% (inactive) | -5% (inactive) | 98% (active) | 10.3% (inactive) | 2% (inactive) | 97% (active) | -3.35% (inactive) | -4% (inactive) | 96% (active) | 31.6% (inactive) | 38% (inactive) | 98% (active) | -1.65% (inactive) | -7% (inactive) | 97% (active) | 4.05% (inactive)
5 | O=S(=O)(c1ccccc1)N1C2C3CCC(CC3)C21 (configuration not stated) | -1% (inactive) | -4% (inactive) | 1.2% (inactive) | -11% (inactive) | -16% (inactive) | 2.75% (inactive) | -3% (inactive) | -32% (inactive) | 23% (inactive) | -1% (inactive) | 3% (inactive) | 7.65% (inactive) | 14% (inactive) | 96% (active) | 76.6% (active) | -13% (inactive) | -5% (inactive) | 1.5% (inactive)
6 | [O-][n+]1onc2ccccc21 | 47% (inactive) | 99% (active) | 98.3% (active) | 30% (inactive) | 99% (active) | 52% (inactive) | 29% (inactive) | 99% (active) | 49.9% (inactive) | 34% (inactive) | 99% (active) | 97.7% (active) | 38% (inactive) | 99% (active) | 46.7% (inactive) | 63% (inactive) | 99% (active) | 98.2% (active)
7 | Cc1cc(-c2ccccc2)cc(C)[n+]1[O-] | -1% (inactive) | 20% (inactive) | 20.7% (inactive) | -6% (inactive) | 13% (inactive) | 28.1% (inactive) | -6% (inactive) | 12% (inactive) | 54.6% (inactive) | -8% (inactive) | -13% (inactive) | -31.3% (inactive) | -2% (inactive) | 14% (inactive) | -12.7% (inactive) | -4% (inactive) | 30% (inactive) | 5.4% (inactive)
8 | O=c1oc2ccccc2c(O)c1C(c1ccc(OCc2ccccc2)cc1)c1c(O)c2ccccc2oc1=O | 16% (inactive) | 7% (inactive) | 63.3% (inactive) | 16% (inactive) | 51% (inactive) | 86.3% (active) | -33% (inactive) | 92% (active) | 65.3% (inactive) | -3% (inactive) | 94% (active) | 62.2% (inactive) | 7% (inactive) | 95% (active) | 60.2% (inactive) | 7% (inactive) | 23% (inactive) | 50.9% (inactive)
9 | [Se]C(=NCc1ccccc1)NCc1ccccc1 | 29% (inactive) | 61% (inactive) | 93.3% (active) | 4% (inactive) | 15% (inactive) | 6.1% (inactive) | 2% (inactive) | 19% (inactive) | 19.2% (inactive) | -1% (inactive) | -7% (inactive) | -102% (inactive) | 3% (inactive) | 18% (inactive) | 46.2% (inactive) | 8% (inactive) | 29% (inactive) | 52.4% (inactive)
10 | Nc1ccc(Cc2ccc(N)c(Cl)c2)cc1Cl | -6% (inactive) | 90% (active) | 78% (active) | -8% (inactive) | 78% (active) | 95.1% (active) | -1% (inactive) | 92% (active) | 95.2% (active) | -10% (inactive) | 91% (active) | 75.8% (active) | 0% (inactive) | 93% (active) | 96.8% (active) | -3% (inactive) | 97% (active) | 97.2% (active)
11 | C/C(=C\c1ccc2c(c1)OCO2)[N+](=O)[O-] | 93% (active) | 98% (active) | 98.2% (active) | 7% (inactive) | 100% (active) | 73.5% (active) | 16% (inactive) | 97% (active) | 83.4% (active) | -6% (inactive) | 99% (active) | 40.1% (inactive) | 10% (inactive) | 96% (active) | 51% (inactive) | 11% (inactive) | 99% (active) | 70.8% (active)
12 | CCC[CH2][Sn][Cl] | 99% (active) | 98% (active) | 98.2% (active) | 100% (active) | 98% (active) | 98.7% (active) | 99% (active) | 99% (active) | 98.8% (active) | 99% (active) | 98% (active) | 97.7% (active) | 99% (active) | 97% (active) | 98.1% (active) | 99% (active) | 98% (active) | 97.4% (active)
13 | Cn1cnc(C(=N)[Se])c1N | 63% (inactive) | 94% (active) | 83.4% (active) | 30% (inactive) | 91% (active) | 71% (active) | 27% (inactive) | 53% (inactive) | 30.8% (inactive) | 2% (inactive) | 15% (inactive) | -24.8% (inactive) | 51% (inactive) | 94% (active) | 91.4% (active) | 78% (active) | 94% (active) | 67.7% (inactive)
14 | C=CCC[CH2][Sn]([c]1ccccc1)([c]1ccccc1)[c]1ccccc1 | 98% (active) | 93% (active) | 99.5% (active) | 99% (active) | 98% (active) | 99.5% (active) | 99% (active) | 98% (active) | 99.4% (active) | 98% (active) | 96% (active) | 98.2% (active) | 97% (active) | 97% (active) | 99% (active) | 99% (active) | 97% (active) | 99.4% (active)
15 | COC(=O)CCCCCCCCC[CH2][Hg][Cl] | 99% (active) | 99% (active) | 95% (active) | 100% (active) | 99% (active) | 97.5% (active) | 99% (active) | 99% (active) | 98% (active) | 99% (active) | 98% (active) | 97.3% (active) | 99% (active) | 99% (active) | 98.4% (active) | 100% (active) | 99% (active) | 98.4% (active)
17 | N=C(N)c1ccccc1 | 12% (inactive) | 79% (active) | -2.25% (inactive) and 80.2% (active) | -1% (inactive) | 20% (inactive) | 5.4% (inactive) and 2.1% (inactive) | 2% (inactive) | 23% (inactive) | -1.6% (inactive) and 17.9% (inactive) | 6% (inactive) | 13% (inactive) | -0.6% (inactive) and 49.5% (inactive) | -2% (inactive) | 8% (inactive) | 6.9% (inactive) and 25.4% (inactive) | -2% (inactive) | 22% (inactive) | -14.5% (inactive) and 46.6% (inactive)
18 | COc1ccccc1[As]=O (configuration not stated) | 1% (inactive) | 99% (active) | 99.3% (active) | -12% (inactive) | 99% (active) | 99.6% (active) | 8% (inactive) | 99% (active) | 99.5% (active) | -14% (inactive) | 99% (active) | 98.6% (active) | 12% (inactive) | 99% (active) | 99.2% (active) | 25% (inactive) | 99% (active) | 99.4% (active)
19 | O/N=C/c1ccc2c(c1)OCO2 | 91% (active) | 99% (active) | -1.6% (inactive) | 100% (active) | 100% (active) | -1.95% (inactive) | 46% (inactive) | 100% (active) | 38.3% (inactive) | 35% (inactive) | 99% (active) | -34.2% (inactive) | 98% (active) | 99% (active) | 4.25% (inactive) | 99% (active) | 99% (active) | -14.1% (inactive)
